Screening data (PubChem)
D1 antagonist = human D1 dopamine receptor antagonism; P21728; HEK293 TREx D1 cells, calcium flux, dopamine EC80; hits give low values; activity change, negative = inhibition, % at 10 µM; 3.2% of 360,000 active; AID 504652; in the data active = activity change below about -30%
Target sequence (P21728 whole entry, looked up): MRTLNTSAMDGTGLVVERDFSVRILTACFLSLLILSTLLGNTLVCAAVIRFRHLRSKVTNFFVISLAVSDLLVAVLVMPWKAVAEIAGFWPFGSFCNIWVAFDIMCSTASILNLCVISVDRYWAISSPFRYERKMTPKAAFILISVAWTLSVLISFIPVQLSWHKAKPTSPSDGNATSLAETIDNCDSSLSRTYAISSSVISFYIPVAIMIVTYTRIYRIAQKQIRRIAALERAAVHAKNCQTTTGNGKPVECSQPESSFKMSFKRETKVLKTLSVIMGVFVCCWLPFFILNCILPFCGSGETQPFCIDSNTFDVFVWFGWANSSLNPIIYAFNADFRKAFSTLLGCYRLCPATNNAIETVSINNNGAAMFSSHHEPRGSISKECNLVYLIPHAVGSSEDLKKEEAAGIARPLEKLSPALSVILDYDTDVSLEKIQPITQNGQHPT
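Allosteric or orthosteric antagonism assessed as attenuation of the calcium response to EC80 dopamine, added 180 s after compound, in induced HEK293 Trex D1 cells loaded with no-wash calcium dye.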
D1 ag = agonists of human D1 dopamine receptor | P21728 | HEK293 T-REx D1 cells, calcium flux, agonist mode | activation, % at 2 µM | 1% of 360,000 active | AID 504660; in the data active = activation above about 30%
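Inducible HEK293 T-REx D1 cells, force-coupled to calcium signalling, were plated at 4000 cells/well with tetracycline and held overnight at 30 C. After no-wash calcium dye loading, compound-evoked calcium rise over 180 s flagged agonists.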
D1 potentiator = potentiators of human D1 dopamine receptor; P21728; HEK293 TREx D1 cells, calcium flux, dopamine EC20 potentiation; AID 504651; potentiation, % at 10 µM; 0.036% of 360,000 active; in the data active = potentiation above about 30%
TRHR enhancer-1 = TRH receptor (human) allosteric enhancement | enhancement, % at 2 µM | P34981 | AID 493056 | 0.66% of 360,000 active | TRHR cells, fluo-8 calcium fluorescence, EC20 TRH enhancement; in the data active = enhancement above about 30%
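Enhancer read-out: after compound pinning and an initial kinetic agonist-mode read, an EC20 of TRH (10 nM final) was injected and fluo-8 calcium signal (Ex 480/Em 530) followed at 1 s/cycle for 100 cycles in TRHR-expressing cells.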
Epigenetic reg = derepresses silenced GFP reporter in murine cells. murine LDR cells, GFP reporter derepression, 30 h. Potency, µM (doses to about 53.9 µM), hits mostly activators. 0.2% of 280,000 active; also: nearly all actives have a fitted effect of over 60% in size
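In this reporter-derepression format, murine cells bearing a silenced integrated CMV-GFP locus incubate with test compound (30 h, 37 C), then are washed and imaged; fluorescent objects of 20–120 um count as induced cells.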
TRHR agonist-1 = agonists of human TRH receptor; P34981; TRHR cells, calcium flux fluo-8, FDSS agonist mode; activation, % at 2 µM; 0.18% of 360,000 active; AID 493084; in the data active = activation above about 30%
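TRHR-expressing cells loaded with fluo-8 calcium dye; 23 nL library compound pin-transferred, kinetic FDSS fluorescence (Ex 480/Em 530) recorded about 180 s for agonist-induced calcium release, before a 10 nM TRH EC20 addition for potentiator mode.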
TRHR enhancer-2 = human TRH receptor allosteric enhancement confirmation; shares compounds with TRHR enhancer-1; TRH receptor cell assay, enhancer confirmation qHTS; activity change, negative = inhibition, % at 46.1 µM; 970 tested, under 10 active;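 also: compound effect scored on response to added TRH at EC20 of 10 nM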
TRHR agonist-2 = confirmation of human TRH receptor agonists; shares compounds with TRHR enhancer-1; Potency, µM (titrated, usually from 46.1 µM), most hits filed as activators; TRHR-expressing cells, agonist activation read-out; AID 493078; 8% of 970 active; also: nearly all actives have a fitted effect of over 75% in size
Numbers stand for hits; i = inactive; ? = inconclusive; nt = no result given; [ ] = remark or other dose. Rows were chosen to be rich in hits. Some 4.6% of all compounds tested hit in one or more screens of this group. Unless noted, calls follow the shape of the dose curve; as a rule, active = well fitted curve in the direction sought with a large enough effect; inconclusive = small, poorly fitted or top-dose-only effect, or another doubt; inactive = no such curve, though single readings can be large; an effect the other way counts as inactive or inconclusive.

SMILES | D1 antagonist | D1 ag | D1 potentiator | TRHR enhancer-1 | Epigenetic reg | TRHR agonist-1 | TRHR enhancer-2 | TRHR agonist-2
COc1ccc(C2C(C#N)=C(N)Oc3cc(N)ccc32)cc1 (centres undefined) | i | i | i | 63 | nt | i | i | i
COCCCNCCCOc1ccc(Cl)cc1Br | i | i | i | i | i | i | nt | nt
CCc1cccc2sc(NC(=O)C3CC3)nc12 | i | i | i | 42 | nt | i | i | ?
O=C(c1cccc(S(=O)(=O)N2CCN(c3ccc(F)cc3)CC2)c1)N1CCCCCCC1 | i | i | i | i | nt | i | nt | nt
CSc1nc(N)nc(SCC(=O)Nc2ccc(Cl)cc2)c1C#N | i | i | i | i | i | i | nt | nt
O=C(N/N=C/c1c(O)ccc2ccccc12)c1ccc(CO)nc1 | i | i | i | i | nt | 32 | i | ?
O=C(Nc1ccc(Cl)cc1)Nc1ccon1 | i | i | i | i | nt | i | nt | nt
CCc1ccc(CNC(=O)C2Cc3cc(S(=O)(=O)N4CCCCCC4)ccc3N2C(C)=O)cc1 (centres undefined) | i | i | i | i | i | i | nt | nt
O=C(O)C1CC=CCC1C(=O)NCCCN1CCCC1=O (centres undefined) | i | i | i | 45 | nt | i | i | i
Cc1c(C(=O)Nc2ccccc2F)sc2ncnc(N(C)C3CCCCC3)c12 | i | i | i | i | i | i | nt | nt
COc1ccc(-c2cc(-c3ccc4c(c3)NC(=O)CO4)nc3c2COc2ccc(F)cc2-3)cc1 | i | i | i | i | i | i | nt | nt
COc1cc(/C=C/c2ccc3cccc(OC)c3n2)c(O)c([N+](=O)[O-])c1 | i | i | i | i | i | i | nt | nt
[2H]C([2H])(CCOS(N)(=O)=O)c1ccccc1 | i | i | i | 44 | nt | i | i | ?
CC(=O)Nc1ccc(NC(=O)CCC(=O)c2ccc(C)cc2)cc1 | i | i | i | i | i | i | nt | nt
COc1cccc(OCc2cc(C(=O)N(C)Cc3nc4ccccc4[nH]3)no2)c1 | i | i | i | i | nt | i | nt | nt
O=C(CN1C(=O)C(c2ccc(F)cc2)=NC12CCCCCC2)Nc1ccc(F)c(Cl)c1 | i | i | i | i | i | i | nt | nt
COc1ccc(-c2noc(CC(=O)Nc3ccc(F)cc3F)n2)cc1 | i | i | i | i | i | i | nt | nt
COc1ccc(CCNC(=O)CSc2nc(N)c(C#N)c(-c3cccs3)c2C#N)cc1OC | i | i | i | i | i | 141 | i | i
COc1ccc(Cc2nc3ccc(C(=O)N(C)CCn4ccnc4)cc3o2)cc1OC | i | i | i | 41 | nt | i | i | i
COc1ccc(NC(=O)CN2CCN(Cc3ccccc3)S2(=O)=O)c(OC)c1 | i | i | i | i | i | i | nt | nt
O=C(Nc1ccccc1C(=O)Nc1ccccc1)c1ccccc1F | i | i | i | 48 | nt | i | ? | i
CCOC(=O)Cc1nnc(NC(=O)COc2ccc(C)cc2)s1 | i | i | i | 41 | i | i | ? | i
COc1cc(NS(=O)(=O)c2ccc3c(c2)CCCN3C(C)=O)cc(OC)c1OC | i | i | i | i | i | i | nt | nt
Nc1ccccc1C(=O)/C=C/c1ccccc1 | nt | nt | nt | nt | i | nt | nt | nt
Cc1cc(=O)oc2cc(OC3C=CC(C#CC(C)(C)C)OC3CO)ccc12 (centres undefined) | nt | nt | nt | nt | i[10.1 µM] | nt | nt | nt
SMILES | D1 antagonist | D1 ag | D1 potentiator | TRHR enhancer-1 | Epigenetic reg | TRHR agonist-1 | TRHR enhancer-2 | TRHR agonist-2
Cc1cccc(C(=O)Nc2cccc(C(=O)OCc3cc(=O)n4nc(C5CC5)sc4n3)c2)c1 | i | i | i | i | i | i | nt | nt
CCC1CCCCN1CCCNC(=O)c1cn(CC)c2ccc(S(=O)(=O)N3CCc4ccccc4C3)cc2c1=O (centres undefined) | i | i | i | 51 | i | i | i | i
COc1ccc(C2Nc3ccccc3NC3=C2C(=O)CC(C)(C)C3)c(OC)c1OC (centres undefined) | i | i | i | i | nt | i | nt | nt
CCOc1ccc(C2c3c(oc4cc(C)c(C)cc4c3=O)C(=O)N2c2ccccn2)cc1 (centres undefined) | i | i | i | i | i | i | nt | nt
O=C(Cc1ccccc1)NC1CCN(Cc2ccccc2)CC1 | i | i | i | 61 | i | i | i | i
Cc1cc(C)c2c(n1)nn1c(NCCCN(C)C)cc(C)nc21 | i | i | i | 57 | i | i | i | i
Cc1noc(C)c1C(=O)NCCCc1ccccc1 | i | i | i | i | i | i | nt | nt
O=C(CNC(=O)c1ccc(F)cc1)c1ccc(Cl)cc1 | -33 | i | i | 43 | nt | i | i | i
O=C(Nc1cccc(Cl)c1Cl)c1cc2nc(-c3ccc4c(c3)OCO4)cc(C(F)(F)F)n2n1 | i | i | i | i | ? | i | nt | nt
CCc1ccc(S(=O)(=O)c2nnn3c2nc(NCCc2ccccc2)c2sccc23)cc1 | i | i | i | i | i | i | nt | nt
Cc1ccc(N(Cc2cccs2)C(=O)COc2cccc(C)c2)cc1 | i | i | i | i | i | i | nt | nt
O=C(COc1ccc(Cl)cc1)NCc1nnc(SCC(=O)Nc2ccccc2F)o1 | i | i | i | 44 | i | i | i | i
Cc1cc(=O)[nH]c(SCC(=O)N2CCc3ccccc3C2)n1 | i | i | i | i | i | i | ? | i
Nc1nnc(-c2cc3c(ccc4ccccc43)oc2=O)s1 | i | 49 | i | i | ? | 41 | i | ?
O=C(NCc1ccc(F)cc1)c1ccc2c(c1)nc1n2CCCCC1 | i | i | i | i | i | i | nt | nt
O=C(N/N=C/c1ccc(OCc2cnc(Cl)s2)cc1)c1ccncc1 | -33 | i | i | 50 | i | i | i | i
CCN(CC)S(=O)(=O)c1ccc(S(=O)(=O)N2CCN(C(=O)c3ccco3)CC2)cc1 | i | i | i | i | i | i | nt | nt
CCc1noc(C)c1C(=O)Nc1nc2c(C)cccc2s1 | i | i | i | 56 | nt | i | i | i
O=C(CCCn1c(=S)[nH]c2cc3c(cc2c1=O)OCO3)NCc1ccccc1Cl | i | i | i | 46 | nt | i | i | i
C=CCNC(=O)c1c(N)n(-c2cccc(S(N)(=O)=O)c2)c2nc3ccccc3nc12 | i | i | i | 43 | i | i | i | ?
